Calls of active or inactive are those of the source. The calls were made as follows: active = hit-call score of the fitted dose curve at least 0.9, where 1 is the maximum; inactive = score below 0.9.
Read-out: Transforming Growth Factor (TGFA), TGFA (gene 7039)
Experiment: LTEA_HepaRG_TGFA: Life Technologies and Expression Analysis (LTEA) Assay for Transforming Growth Factor (TGFA) using HepaRG (AID 2283532)
Conditions: mRNA level, 48 h; actives raise or lower the signal
Method in brief: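 Gene expression of TGFA was quantified by qRT-PCR after human HepaRG cells were treated for 48 h with test chemicals (eight concentrations, highest 100 uM, 0.5% DMSO). Activity in either direction was fitted relative to DMSO.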

outcome, inactive:
CC1=CC(=O)CC(C)(C)C1
CC(C)CCO
O=C(O)CCN(C1(C(=O)NO)CCCC1)S(=O)(=O)c1ccc(Oc2ccc(F)cc2)cc1
COC(=O)c1ccccc1O
CC(=O)OCCC(C)C
Clc1nc(Cl)c(Cl)c(Cl)c1Cl
Cc1ccc(S(=O)(=O)O)cc1C
CCOCCOCCOCCO
COC(=O)c1c(Cl)c(Cl)c(C(=O)OC)c(Cl)c1Cl
CC1(C)C(=O)N(Br)C(=O)N1Br
COC(=O)CC(=O)OC
CC[C@H]1CC[C@H](NCc2cc3c(cc2OC)[C@H]2C[C@H]2C(=O)N3C)[C@H](c2ccccc2)N1
CC(O)CN(CCN(CC(C)O)CC(C)O)CC(C)O (centres undefined)
O=C1CCC(N2C(=O)c3ccccc3C2=O)C(=O)N1 (centres undefined)
O=C1CCCCCN1
CCOCCO
CCN(C(=O)c1cc(C)cc(OC[C@H](C)Nc2ccncc2)c1)C(C)C
CCCCC(CC)COC(=O)c1ccc(C(=O)OCC(CC)CCCC)cc1 (centres undefined)
CNS(=O)(=O)c1cc(C(=O)N2CCC(CCN3C4CCC3CC(n3c(C)nc5ccccc53)C4)(c3cccc(F)c3)CC2)c(Cl)cc1F (centres undefined)
CCCCCCc1ccc(O)cc1O
COCCOCCOCCOC
CC[C@H](C)C(=O)O[C@H]1C[C@@H](C)C=C2C=C[C@H](C)[C@H](CC[C@@H]3C[C@@H](O)CC(=O)O3)[C@H]21
C=CC(=C)CCC=C(C)C
C1=CCCC=CCCC=CCC1
CC(C)=CCCC(C)=CC=O
Cn1cnc([N+](=O)[O-])c1Sc1ncnc2nc[nH]c12
CC(C)CC(C)(O)C#CC(C)(O)CC(C)C (centres undefined)

AC50, active:
O=P(OC(CCl)CCl)(OC(CCl)CCl)OC(CCl)CCl 83.3 µM
COc1cccc(-c2ccc(/C=C\CN3CCCCCC3)cc2Cl)c1 74.4 µM

From PubChem BioAssay (EPA / NIEHS)
